This is an account of results in PubChem BioAssay.

The source made the active and inactive calls.

Assay [1] can be described thus: A549 cell viability effects, profiling panel, calcein-AM fluorescence, 48 h, basal (AID 1162). The conditions noted are these: higher = more signal.
Assay [2] can be described thus: adipocyte viability effects, profiling panel, cell-based, 3T3-L1 adipocytes, calcein-AM fluorescence, 48 h, basal (AID 1163). Particulars: 3T3-L1 adipocytes viability, higher = more signal.
The nature of assay [3]: HepG2 cell viability effects, profiling panel, calcein-AM fluorescence, 48 h, basal (AID 1164). The conditions noted are these: higher = more signal.
A short description of assay [4]: MM1S cell viability effects, profiling panel, calcein-AM fluorescence, 48 h, basal (AID 1165).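 Further: viability of MM1S multiple myeloma cells under basal unstimulated conditions.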 The conditions noted are these: higher = more signal.
The nature of assay [5]: basal RPMI8226 viability, no added stimulus, profiling panel, cell-based, calcein-AM fluorescence, 48 h, PK04 Diversity Set (AID 1166).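 Further: cells grown under basal conditions without added stimulus.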 The conditions noted are these: RPMI8226 myeloma viability, higher = more signal.
Assay [6] is described as follows: basal HepG2 mitochondrial membrane potential changes, profiling panel, cell-based, JC-1 fluorescence, 24 h, 100 nL compound (AID 1167). Particulars: higher = more signal.
Assay [7] can be described thus: basal 3T3-L1 adipocyte mitochondrial potential changes, profiling panel, cell-based, JC-1 fluorescence, 3T3-L1 adipocytes, 24 h, 100 nL compound (AID 1168). The conditions noted are these: JC-1 mitochondrial fluorescence, higher = more signal, called active from +8 up or from −8 down.
Assay [8] in a line: basal RPMI8226 mitochondrial membrane potential changes, profiling panel, cell-based, JC-1 fluorescence, 24 h, 100 nL compound (AID 1169). The conditions noted are these: RPMI8226 myeloma, JC-1 mitochondrial potential fluorescence, higher = more signal.
Assay [9] in a line: basal MM1S mitochondrial membrane potential changes, profiling panel, cell-based, JC-1 fluorescence, 24 h, 100 nL compound (AID 1170). The conditions noted are these: higher = more signal.
Assay [10] in a line: A549 lung cancer cell viability effects, profiling panel, resazurin fluorescence, 24 h, PK04 Diversity Set (AID 1171). The conditions noted are these: higher = more signal, called active from +8 up or from −8 down. (Resazurin is reduced to fluorescent resorufin, in cell work by metabolically active cells.)
Further: test concentration not given here.

For the compound `C=C(CCCC)/C(=C/C[C@@H](OC(C)=O)c1ccc(CO)o1)c1cnc2ccccc2c1`, the z-score in [1] is 0.159; in assay [2] it was 1.04; in assay [3] it was -0.042; in assay [4] it was -1.56; in assay [5] it was -1.52; in assay [6], -0.462. Besides, the z-score was -0.583 (inactive) in [7], -0.133 in [8], -1.12 in [9] and -1.29 (inactive) in assay [10].
`CCOC(=O)C1=CC[C@@H](c2ccc(OC)cc2)N(S(=O)(=O)c2ccc(C)cc2)[C@H]1CC`: the z-score in [1] is 0.33; in [2] it was 0.815; in assay [3], 0.945; in assay [4], -1.25; in assay [5] it was -1.45; in assay [6] it was 5.4. In addition, the z-score is 1.53 (inactive) in [7], -0.301 in assay [8], -1.99 in assay [9] and 0.198 (inactive) in assay [10].
With `COc1ccc([Si](C)(C)[C@H]2[C@H](CCO)O[C@@]3(C(=O)N(Cc4ccc(NC(=O)[C@H](C)O)cc4)c4ccccc43)[C@@H]2C)cc1`, the z-score in assay [1] was -3.33; in assay [2], 1.36; in [3], -4.58; in assay [4], -2.64; in [5] it was -4.47; in [6], -2.19. In addition, the z-score in assay [7] is 0.843 (inactive); in assay [8] it was -1.11; in assay [9], -2.31; in [10], -5.03 (inactive).
On to `O=C(NCCN1CCOCC1)[C@@H]1c2ccccc2C(=O)N(Cc2ccccc2C(F)(F)F)[C@H]1c1ccc(CO)cc1`, for which the z-score in assay [1] is 1.9; in assay [2] it was 0.783; in assay [3], 0.893; in [4], 0.561; in assay [5] it was -0.588; in assay [6], 2.59. Moreover, the z-score in [7] was -0.0687 (inactive); in assay [8], -0.335; in [9] it was -0.109; in [10], 1.94 (inactive).
Turning to `CCN(CC)c1ccc(N2CC=CC34O[C@@H]5C=CCCOC(=O)C5[C@H]3C(=O)N(C(C)CO)[C@@H]4C2=O)cc1` (stereo not given in full), the z-score in assay [1] was -0.0735; in [2] it was -0.456; in assay [3], 0.316; in assay [4] it was 0.241; in [5], 0.333; in [6] it was 0.408. The z-score was 0.0389 (inactive) in assay [7], -0.487 in [8], 0.0276 in assay [9] and 0.586 (inactive) in [10].
For `[N-]=[N+]=Nc1ccccc1C[C@@]1(C(=O)NCC(O)CO)N=C(c2ccc(OCCCO)cc2)O[C@@H]1c1ccccc1` (stereo not given in full), the z-score is 0.378 in assay [1]; -0.326 in assay [2]; 0.75 in assay [3]; -0.39 in assay [4]; -0.342 in assay [5]; 0.582 in assay [6]. Besides, the z-score in [7] is -0.186 (inactive); in [8] it was -1.2; in [9], -0.145; in assay [10] it was -0.235 (inactive).
In the case of `COC(=O)[C@H](Cc1ccccc1)N1CC2=CCCC=C[C@@H]2[C@H]1[C@H](O)Cc1ccccc1`, the z-score is -0.183 in [1]; -0.635 in [2]; 0.244 in [3]; -3.12 in [4]; -1.41 in [5]; -0.866 in assay [6]. Moreover, the z-score in [7] was -0.116 (inactive); in assay [8] it was -1.16; in assay [9] it was -0.746; in [10], 0.705 (inactive).
For `COc1ccc([Si](C)(C)[C@@H]2[C@@H](CC(=O)N3Cc4ccccc4C[C@H]3CO)O[C@]3(C(=O)N(Cc4ccc(N5CCOC5=O)cc4)c4ccccc43)[C@H]2C)cc1`, the z-score in [1] is 0.369; in assay [2], 0.704; in assay [3] it was 0.115; in assay [4], -1.07; in assay [5] it was -0.876; in assay [6], 0.966. In addition, the z-score in assay [7] is 1 (inactive); in [8], -1.11; in [9], 0.359; in [10] it was -0.674 (inactive).
With `Cc1ccc(S[C@]2(C(=O)NCCCN(C)C)CC(=O)N(C3Cc4ccccc4C3)[C@@H]2c2ccc(CO)cc2I)cc1`, the z-score in assay [1] is 0.691; in assay [2] it was -0.749; in assay [3], -0.563; in assay [4], -2.64; in [5] it was -2.5; in assay [6], -0.188. Also, the z-score in assay [7] was -1.28 (inactive); in assay [8], -0.201; in assay [9], -1.09; in assay [10] it was 0.471 (inactive).
Regarding `COCCn1c(C(=O)N(C)C)cc2c1C[C@H]1CN(C(=O)c3ccccc3)[C@@](Cc3ccc(OC)cc3)(C(=O)OC)[C@@H]21`, the z-score was -0.615 in [1]; -0.61 in assay [2]; 0.33 in assay [3]; -0.479 in [4]; -0.843 in assay [5]; 0.564 in [6]. Moreover, the z-score in [7] is -0.722 (inactive); in assay [8], 0.0961; in [9], -1.52; in assay [10], -0.437 (inactive).
Take `C=C(COC)C(=O)CC[C@@H](OC(C)=O)c1ccccc1OCCO`: the z-score in assay [1] was 0.177; in assay [2], 1.37; in assay [3], -0.601; in assay [4], -3.28; in assay [5] it was -1.75; in [6] it was 0.143. For the same compound, the z-score in [7] is -0.22 (inactive); in assay [8], -0.557; in assay [9] it was -1.82; in assay [10], 0.837 (inactive).
Take `COc1ccc([Si](C)(C)[C@@H]2[C@@H](CC(=O)N3CCC[C@H]3CO)O[C@]3(C(=O)N(Cc4ccc(N5CCOC5=O)cc4)c4ccccc43)[C@H]2C)cc1`: the z-score is -0.526 in assay [1]; 1.05 in [2]; -2.21 in assay [3]; -2.64 in [4]; -4.54 in assay [5]; 0.391 in [6]. Also, the z-score in assay [7] was 1.67 (inactive); in [8] it was -1.07; in [9], -1.75; in assay [10] it was -1.77 (inactive).
As for `[N-]=[N+]=NCc1ccccc1[C@@H]1OC(c2ccc(OCCCO)cc2)=N[C@]1(Cc1ccccc1N=[N+]=[N-])C(=O)O`, the z-score was 0.143 in assay [1]; 1.47 in [2]; -0.567 in assay [3]; -1.82 in assay [4]; -3.36 in [5]; -1.44 in assay [6]. Moreover, the z-score in assay [7] was -1.48 (inactive); in assay [8], -1.11; in assay [9], 1.44; in assay [10], 0.54 (inactive).
For `CCCCCC1=C2CNC(Cc3ccccc3)(C(=O)OC)C=C2C(C)C1=O` (stereo not given), the z-score in assay [1] is -1.33; in [2] it was 0.598; in assay [3] it was -1.14; in assay [4], -2.69; in [5], -3.65; in assay [6] it was 1.14. For the same compound, the z-score in [7] is -1.55 (inactive); in [8], -0.608; in assay [9], -0.32; in assay [10], -0.605 (inactive).
Take `C=C(CCCC)/C(=C/C[C@H](OC(C)=O)c1cccc(OCCO)c1)c1cnc2ccccc2c1`: the z-score in assay [1] is 0.955; in [2], 1.16; in assay [3], 0.301; in [4], -3.13; in assay [5] it was -1.26; in assay [6], 1.86. The z-score was 0.0664 (inactive) in [7], -0.205 in [8], -0.209 in [9] and 0.395 (inactive) in assay [10].
Consider `Cc1ccc(S[C@]2(C(=O)NC(C)C)CC(=O)N(C3CCCCC3)[C@@H]2c2ccc(CO)cc2I)cc1`, for which the z-score in assay [1] is -0.0909; in assay [2], 0.0617; in assay [3] it was -0.938; in assay [4], -2.07; in assay [5], -2.68; in assay [6], 1.06. For the same compound, the z-score in assay [7] is -0.0605 (inactive); in assay [8] it was -0.351; in [9], -1.12; in [10] it was 0.81 (inactive).
With `CCCN1C(=O)[C@]2(CCC(=O)OC(C)(C)C)N=C(c3ccc(OCCCO)cc3)O[C@@H]2c2ccccc21`, the z-score in assay [1] was -1.19; in assay [2], 0.92; in [3], -1.49; in assay [4], -3.41; in [5], -4.37; in [6] it was 1.01. Moreover, the z-score is 2.01 (inactive) in [7], -1.32 in assay [8], -1.54 in assay [9] and -0.965 (inactive) in assay [10].
`C=CCNC(=O)[C@H]1[C@@H]2C(=O)O[C@@H](c3ccccc3)[C@@H](c3ccccc3)N2[C@@H](c2ccccc2OCCO)[C@]12C(=O)N(C(=O)OCCOC)c1ccc(C#Cc3ccc(OC)cc3)cc12`: the z-score in assay [1] is 0.005; in assay [2], -0.182; in assay [3], 0.0823; in assay [4], -1.05; in assay [5], -1.15; in [6], 0.421. The z-score in assay [7] is 3.69 (inactive); in [8], -0.981; in assay [9] it was -1.13; in assay [10] it was -0.958 (inactive).
As for `CCCCN1CC=CC23O[C@@H]4/C=C\CCCOC(=O)C4[C@H]2C(=O)N(C(CO)C(C)C)[C@@H]3C1=O` (stereo not given in full), the z-score is 0.374 in assay [1]; 0.265 in [2]; -0.0249 in assay [3]; 0.201 in [4]; 0.463 in assay [5]; -0.945 in assay [6]. Moreover, the z-score in assay [7] is -0.525 (inactive); in assay [8] it was -0.4; in [9], -0.608; in [10], -0.61 (inactive).
In the case of `Cc1ccc(N2C(=O)c3ccccc3[C@](C)(C(=O)NCCCN(C)C)[C@@H]2c2ccc(CO)cc2)nc1`, the z-score in assay [1] is 0.235; in assay [2] it was 0.85; in assay [3], -0.153; in assay [4], -0.629; in assay [5], -0.444; in [6] it was -0.53. Besides, the z-score was -0.419 (inactive) in assay [7], -0.884 in assay [8], -0.29 in assay [9] and 0.31 (inactive) in assay [10].
For `COCCOC(=O)N1C(=O)[C@@]2(c3cc(C#CCC(C(=O)OC)C(=O)OC)ccc31)[C@H](C(=O)Nc1nc3ccccc3s1)[C@H]1C(=O)O[C@H](c3ccccc3)[C@H](c3ccccc3)N1[C@@H]2c1ccc(O)cc1`, the z-score is -0.857 in [1]; 0.401 in assay [2]; -0.277 in [3]; 0.0422 in [4]; -0.23 in assay [5]; -2.45 in assay [6]. Also, the z-score in assay [7] is -2.24 (inactive); in [8], 0.467; in assay [9] it was 0.258; in assay [10], 0.677 (inactive).
